LYPLA1 inh: blocks human lysophospholipase 1, a PME1 counter-screen; recombinant LYPLA1, FP-Rh probe fluorescence polarization; 0.16% of 320,000 active; inhibition, % at 5.9 µM;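 active = inhibition above the mean of all tested compounds plus 3 SD, set per campaign, cut at about 14% in these data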;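 also: inhibitors block serine hydrolase probe labeling of LYPLA1 so polarization falls; 0% = enzyme with DMSO and 100% = wells lacking LYPLA1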
Target sequence (O75608 whole entry, looked up): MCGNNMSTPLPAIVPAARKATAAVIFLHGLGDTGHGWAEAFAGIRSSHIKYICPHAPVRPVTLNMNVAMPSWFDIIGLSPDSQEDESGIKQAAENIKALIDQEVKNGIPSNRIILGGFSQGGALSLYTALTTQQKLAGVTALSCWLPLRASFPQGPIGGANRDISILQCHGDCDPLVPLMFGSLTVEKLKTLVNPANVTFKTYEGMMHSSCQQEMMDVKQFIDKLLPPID
PAFAH1B3 inh: blocks human PAF acetylhydrolase 1B catalytic subunit 3; Q15102; recombinant PAFAH1B3, FP-rhodamine probe, fluorescence polarization; inhibition, % at 3.39 µM; 0.28% of 340,000 active;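 active = inhibition above the screen-wide average of all tested compounds plus 3 SD, cut at about 25% in these data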;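 also: 0% = enzyme with DMSO only and 100% = wells lacking PAFAH1B3 protein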
Target sequence (Q15102 whole entry, looked up): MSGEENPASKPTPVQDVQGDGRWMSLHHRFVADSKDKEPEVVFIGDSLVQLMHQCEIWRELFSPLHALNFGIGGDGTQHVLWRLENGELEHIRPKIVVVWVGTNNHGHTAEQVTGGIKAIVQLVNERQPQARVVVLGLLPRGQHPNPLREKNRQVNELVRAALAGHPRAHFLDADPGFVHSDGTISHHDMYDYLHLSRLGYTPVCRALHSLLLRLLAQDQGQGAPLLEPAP
PAFAH2 inh: PAFAH2 (human) inhibition; Q99487; recombinant PAFAH2, FP-rhodamine activity probe, fluorescence polarization; inhibition, % at 3.39 µM; 0.99% of 340,000 active;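 active = inhibition above the mean over all tested compounds plus 3 SD, cut at about 30% in these data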;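 also: inhibitors block probe labeling of enzyme so polarization drops; 0% = enzyme with DMSO and 100% = wells lacking PAFAH2 protein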
PAFAH1B2 FP inh: PAFAH1B2 (human) inhibition; P68402; recombinant PAFAH1B2, FP-rhodamine activity probe, fluorescence polarization; inhibition, % at 3.39 µM; 1.2% of 340,000 active;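 active = inhibition above the mean of all tested compounds plus 3 SD, cut at about 24% in these data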;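 also: 0% = enzyme with DMSO and 100% = wells lacking PAFAH1B2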
Target sequence (P68402 whole entry, looked up): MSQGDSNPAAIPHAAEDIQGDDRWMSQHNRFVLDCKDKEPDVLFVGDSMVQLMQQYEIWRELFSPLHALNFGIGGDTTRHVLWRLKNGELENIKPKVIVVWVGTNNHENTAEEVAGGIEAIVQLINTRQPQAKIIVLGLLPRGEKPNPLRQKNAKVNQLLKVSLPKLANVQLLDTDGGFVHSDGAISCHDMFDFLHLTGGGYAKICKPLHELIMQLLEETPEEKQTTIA
LYPLA2 inh: LYPLA2 (human) inhibition in PME1 counter-screen | O95372 | inhibition, % at 5.9 µM | AID 2177 | 0.38% of 320,000 active | recombinant LYPLA2, FP-Rh probe fluorescence polarization;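 active = inhibition above the screen-wide mean plus 3 SD, limit set per campaign, cut at about 26% in these data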;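 also: 0% = LYPLA2 with DMSO and 100% = wells lacking LYPLA2 enzyme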
pPAFAH inh: inhibitors of human plasma PAF acetylhydrolase (pPAFAH) | Q13093 | AID 463082 | 1.5% of 330,000 active | recombinant pPAFAH, FP-rhodamine probe fluorescence polarization | inhibition, % at 3.39 µM;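 active = inhibition above the mean inhibition across the screen plus 3 SD, cut at about 25% in these data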;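 also: inhibitors block binding of the rhodamine activity-based probe so polarization drops; 0% = enzyme with DMSO and 100% = wells lacking pPAFAH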
pPAFAH FP conf: pPAFAH (human) inhibition, confirmed; shares compounds with pPAFAH inh; recombinant pPAFAH, FP-Rh probe fluorescence polarization; inhibition, % at 3.39 µM; 72% of 2,300 active; AID 463230;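 active = mean inhibition of the triplicate above the hit cutoff set for the earlier primary screen, cut at about 25% in these data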;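 also: 0% = enzyme with DMSO and 100% = wells lacking pPAFAH enzyme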
The depositor's hits bear a star. Only some compounds are listed: those with a hit (about 2.9% of all), similar ones and a draw of the others.

How did Cc1cccc(Cc2cnc(N3C(=N)SC(C)C3=O)s2)c1 (stereo unspecified) do in these assays?
LYPLA1 inh: 1; PAFAH1B3 inh: 6; PAFAH2 inh: 2; PAFAH1B2 FP inh: 8; LYPLA2 inh: 3; pPAFAH inh: 43*; pPAFAH FP conf: 33*

Results for O=C1CC(=O)N(Cc2ccco2)C(=S)N1 ?
LYPLA1 inh: -13; PAFAH1B3 inh: -10; PAFAH2 inh: 11; PAFAH1B2 FP inh: 0; LYPLA2 inh: -23; pPAFAH inh: 41*; pPAFAH FP conf: 13

Results for O=C(COC(=O)c1ccc(CNS(=O)(=O)c2ccc(F)c(Cl)c2)cc1)NC1CCCCCCC1 ?
LYPLA1 inh: -3; PAFAH1B3 inh: -8; PAFAH2 inh: 1; PAFAH1B2 FP inh: -5; LYPLA2 inh: 1; pPAFAH inh: 7

What do the screens show for `O=C(NNC(=S)Nc1ccc(Cl)c(Cl)c1)c1ccccn1`?
LYPLA1 inh: -1; PAFAH1B3 inh: 15; PAFAH2 inh: 9; PAFAH1B2 FP inh: 20; LYPLA2 inh: 3; pPAFAH inh: 37*; pPAFAH FP conf: 51*

How did CC(C)c1ccc(-c2csc(NC(=O)c3cccs3)c2C(=O)O)cc1 do in these assays?
LYPLA1 inh: 9; PAFAH1B3 inh: 5; PAFAH2 inh: 15; PAFAH1B2 FP inh: 12; LYPLA2 inh: -6; pPAFAH inh: 14

What do the screens show for `CCNc1ccc(Br)cc(C(=O)/C=C/c2ccc(Cl)cc2Cl)c1=O`?
LYPLA1 inh: -3; PAFAH1B3 inh: 16; PAFAH2 inh: 33*; PAFAH1B2 FP inh: 3; LYPLA2 inh: 6; pPAFAH inh: 66*; pPAFAH FP conf: 34*

What do the screens show for `COc1cccc(CN(C)CC(=O)Nc2cccc(S(=O)(=O)N(C)c3ccccc3)c2)c1OC`?
PAFAH1B3 inh: 5; PAFAH2 inh: 7; PAFAH1B2 FP inh: 3

Results for Cc1ccccc1CNC(=O)C(=O)NCC1CCCN1S(=O)(=O)c1cccs1 (stereo unspecified) ?
PAFAH1B3 inh: 1; PAFAH2 inh: -4; PAFAH1B2 FP inh: 3

How did O=C(c1ccccc1)c1ccc(C(=O)N2CCN(c3ccc(O)cc3)CC2)cc1 do in these assays?
PAFAH1B3 inh: 1; PAFAH2 inh: 9; PAFAH1B2 FP inh: 4; pPAFAH inh: 6

Results for COc1ccc(C(=O)Nc2cccc(S(=O)(=O)NC3=NCCCCC3)c2)cc1 ?
LYPLA1 inh: -3; PAFAH1B3 inh: 4; PAFAH2 inh: -3; PAFAH1B2 FP inh: -3; LYPLA2 inh: -1; pPAFAH inh: -8

Results for COc1cc(NC(=S)NC(=O)c2cc(C)cc(C)c2)ccc1NC(=O)c1cccs1 ?
LYPLA1 inh: -6; PAFAH1B3 inh: -4; PAFAH2 inh: -9; PAFAH1B2 FP inh: -4; LYPLA2 inh: -8; pPAFAH inh: -8

Results for CC(C)c1ccc(NC(=O)C2CCCCC2C(=O)O)cc1 (stereo unspecified) ?
LYPLA1 inh: -1; PAFAH1B3 inh: 4; PAFAH2 inh: -3; PAFAH1B2 FP inh: -2; LYPLA2 inh: -4; pPAFAH inh: 1

How did O=C(/C=C1\NC2(CCCC2)Cc2ccccc21)C(=O)N/N=C/c1ccc(O)c(O)c1 do in these assays?
LYPLA1 inh: -13; PAFAH1B3 inh: 15; PAFAH2 inh: 34*; PAFAH1B2 FP inh: 8; LYPLA2 inh: -7; pPAFAH inh: 48*; pPAFAH FP conf: 87*

Results for COc1ccccc1/C=C/c1ccc2cccc(O)c2n1 ?
LYPLA1 inh: -5; PAFAH1B3 inh: 9; PAFAH2 inh: 6; PAFAH1B2 FP inh: -3; LYPLA2 inh: 3; pPAFAH inh: 42*; pPAFAH FP conf: 24

What do the screens show for `O=C(COC(=O)c1cccc([N+](=O)[O-])c1)NC1CCCC1`?
LYPLA1 inh: -2; PAFAH1B3 inh: 6; PAFAH2 inh: 9; PAFAH1B2 FP inh: 1; LYPLA2 inh: -3; pPAFAH inh: 17

What do the screens show for `Cc1nnc(NC(=O)CSc2nnc(Cc3cccn3C)n2-c2cccc(C)c2C)s1`?
LYPLA1 inh: 0; LYPLA2 inh: -1; pPAFAH inh: 2

Results for CC(=O)c1ccc(N2CCN(C(=O)Nc3ccc(F)cc3)CC2)cc1 ?
LYPLA1 inh: 2; PAFAH1B3 inh: 0; PAFAH2 inh: -24; PAFAH1B2 FP inh: 5; LYPLA2 inh: 2; pPAFAH inh: 0

Results for COc1ccc(CC(=O)NC2CC2)cc1OC ?
LYPLA1 inh: -1; PAFAH1B3 inh: 11; PAFAH2 inh: -7; PAFAH1B2 FP inh: 1; LYPLA2 inh: 5; pPAFAH inh: 5

Results for CC(=O)c1ccc(NC(=O)CCn2c(=O)oc3ccccc32)cc1 ?
LYPLA1 inh: 3; PAFAH1B3 inh: -2; PAFAH2 inh: -1; PAFAH1B2 FP inh: 1; LYPLA2 inh: 1; pPAFAH inh: 0

What do the screens show for `Cc1cc(-n2cnnn2)ccc1C(C)C`?
LYPLA1 inh: -6; PAFAH1B3 inh: 2; PAFAH2 inh: 8; PAFAH1B2 FP inh: 1; LYPLA2 inh: -2; pPAFAH inh: 1

What do the screens show for `CCOC(=O)c1sc2nc(C)nc(NCc3ccccc3OC)c2c1C`?
LYPLA1 inh: -2; PAFAH1B3 inh: 5; PAFAH2 inh: 2; PAFAH1B2 FP inh: 9; LYPLA2 inh: -6; pPAFAH inh: 2

What do the screens show for `Cc1cc(OCC(=O)N(Cc2ccco2)C2CCS(=O)(=O)C2)cc(C)c1Cl` (stereo unspecified)?
LYPLA1 inh: 1; LYPLA2 inh: 3; pPAFAH inh: 1

Results for CN(C)C1(CNC(=O)c2cccc(S(=O)(=O)Nc3ccc(Br)cc3)c2)CCCCC1 ?
LYPLA1 inh: 2; PAFAH1B3 inh: -2; PAFAH2 inh: -3; PAFAH1B2 FP inh: 4; LYPLA2 inh: 8; pPAFAH inh: 43*; pPAFAH FP conf: 42*

Results for CCc1ccc(NC(=O)C(C)OC(=O)c2cc(=O)[nH]c3ccc(S(=O)(=O)Nc4ccc(F)cc4)cc23)cc1 (stereo unspecified) ?
LYPLA1 inh: -12; PAFAH1B3 inh: -23; PAFAH2 inh: -33; PAFAH1B2 FP inh: -14; LYPLA2 inh: -12; pPAFAH inh: 73*; pPAFAH FP conf: 56*

What do the screens show for `O=C(NC(=S)Nc1ccccc1O)c1ccc(Cl)cc1Cl`?
LYPLA1 inh: -1; PAFAH1B3 inh: 5; PAFAH2 inh: -3; PAFAH1B2 FP inh: 1; LYPLA2 inh: 3; pPAFAH inh: -1

Results for O=C(NCCCCCCNC(=O)OCCO)OCCO ?
LYPLA1 inh: 0; PAFAH1B3 inh: -3; PAFAH2 inh: 0; PAFAH1B2 FP inh: 5; LYPLA2 inh: 1; pPAFAH inh: 1

What do the screens show for `O=[N+]([O-])c1cc(/C=N/Nc2nc3ccccc3[nH]2)c(O)cc1O`?
LYPLA1 inh: 2; LYPLA2 inh: 19; pPAFAH inh: 40*; pPAFAH FP conf: 34*
